According to the supplement of paper PMC12636033:
± gives the standard deviation of the averaged measurements. The full ranking holds about 33,000 sequences; the median of “E-score (rank enrichment, -0.5 to 0.5)” is about -0.0068, and the highest 2% start at about 0.24. Shown is part of a subset that was picked to be rich in the highest values.

system: muMax20 (Max(13-93) K31hArg/K57hArg, M65Nle); assay: PBM 8-mer E-score (E-score (rank enrichment, -0.5 to 0.5)); higher = stronger preferential binding
Procedure: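 Protein binding microarray (universal PBM chip covering all 10-mers in fixed probe flanks) with chemically synthesized human Max(13-93) bHLH-LZ analogs (not full-length Max) bearing noncanonical residues (hArg, Tha, Aib, Nle at 65) and aromatic Cys staples. Read-out per 8-mer (and its reverse complement): E-score (rank-based enrichment, -0.5 to 0.5) and Z-score of median probe intensity.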

Sequence	PBM 8-mer E-score
CAAAAATA	0.176 ± 0.0026
GCCTCTCC	0.0347 ± 0.12
CTAACTCA	0.0355 ± 0.056
ATACTATA	0.156 ± 0.08
GATAAGCC	-0.111 ± 0.075
ACTATTAA	0.149 ± 0.011
ATTAATCC	0.154 ± 0.022
CTAGCCAG	-0.0885 ± 0.015
AATATTGG	0.101 ± 0.094
CTCATACC	0.014 ± 0.025
CAGGCTGG	-0.172 ± 0.05
TCTCGACA	-0.0258 ± 0.011
GTATGGGA	-0.111 ± 0.019
CGAATTAA	0.106 ± 0.11
CACCGGCA	-0.12 ± 0.023
AATAGTAA	0.152 ± 0.012
TAACGGGA	-0.0715 ± 0.059
CCACGCGG	0.416 ± 0.005
AAAAATGG	0.153 ± 0.002
ATTGATCG	0.103 ± 0.027
ATATAAAT	0.308 ± 0.0047
CCTTTCAC	0.116 ± 0.056
ATAATGTC	0.0566 ± 0.18
AGCACCTG	-0.0212 ± 0.043
GTAACACA	0.26 ± 0.11

Sequence	PBM 8-mer E-score
AAATGTAG	0.0928 ± 0.084
AATCGGAT	-0.181 ± 0.015
CTAATAAC	0.19 ± 0.074
GAGTGGAA	-0.00431 ± 0.092
ATTATAAT	0.201 ± 0.042
GAATTCCA	0.017 ± 0.13
ATAGAATG	0.138 ± 0.018
ACATGTTG	0.271 ± 0.022
GCGGGCTA	-0.103 ± 0.02
ATGTAACA	0.244 ± 0.057
AGAATATG	0.227 ± 0.029
ATCTAGTA	-0.00587 ± 0.017
ATAAGGAC	0.0929 ± 0.069
ACGTCTGA	-0.0769 ± 0.16
TGGCAAAA	-0.0471 ± 0.026
CATATAAC	0.219 ± 0.048
AATCTGCC	-0.0641 ± 0.019
CACGTATC	0.158 ± 0.0092
ATACCATA	0.298 ± 0.029
AGACATAC	0.0812 ± 0.086
AAATTTCG	0.186 ± 0.12
GCTCACCA	-0.15 ± 0.068
ATAAAAAG	0.328 ± 0.066
CAAATGTA	0.195 ± 0.11
AACAGGGA	0.0422 ± 0.055

Sequence	PBM 8-mer E-score
CTGTGGGA	-0.0483 ± 0.025
ATCTTGGC	-0.108 ± 0.011
CACGCGTG	0.314 ± 0.11
TACATAAA	0.239 ± 0.025
ACAGAGTC	-0.0304 ± 0.021
ATTAACAC	0.287 ± 0.029
ATACAAAA	0.305 ± 0.0098
CTCCTAGC	-0.136 ± 0.081
ACGCACGT	0.288 ± 0.066
TTACATAA	0.24 ± 0.0072
GATAAAAC	0.203 ± 0.078
GGACGTGA	-0.122 ± 0.048
CGGTCTCA	-0.242 ± 0.2
CCGACGTC	-0.172 ± 0.09
GAGTCGGC	-0.146 ± 0.055
ACCCACGT	0.341 ± 0.11
GCAATAAC	0.138 ± 0.014
CTGTATAA	0.191 ± 0.029
GCGTCGAC	-0.038 ± 0.027
CGACAAGA	-0.0978 ± 0.12
GGTGAAAA	-0.0373 ± 0.0061
GCCATATA	0.0868 ± 0.0087
ACACATAG	-0.0133 ± 0.049
CCAGTTTA	-0.0199 ± 0.068
CGGTAACA	-0.0167 ± 0.022

Sequence	PBM 8-mer E-score
CCATGTGA	0.268 ± 0.088
GATCAACA	0.0109 ± 0.0053
ATCCTCAA	-0.0775 ± 0.063
ATTCCCGC	-0.0964 ± 0.2
CTATATTA	0.199 ± 0.042
ATACAAAC	0.225 ± 0.037
AAACTATG	-0.057 ± 0.1
CACCATTA	0.0322 ± 0.16
ACAACAAG	0.262 ± 0.017
CACTGACC	-0.132 ± 0.086
GAGTGCCC	-0.0978 ± 0.005
ACTAACAA	0.236 ± 0.048
GCATATGA	0.186 ± 0.04
GAACAATA	0.0766 ± 0.03
GCATGATA	0.249 ± 0.015
TTAAATAA	0.18 ± 0.063
CATGGTAA	0.297 ± 0.052
ATAAACAA	0.27 ± 0.049
CACAATAC	0.126 ± 0.028
AACAAATC	0.243 ± 0.016
CCACGTCC	-0.0476 ± 0.004
GGTAGAAA	0.0368 ± 0.022
ATGCATTC	0.215 ± 0.1
CCCCCGCC	-0.0877 ± 0.065
CGTACCCC	0.134 ± 0.012

Sequence	PBM 8-mer E-score
TAACTATA	0.303 ± 0.0032
GTCTGCCA	-0.165 ± 0.0054
CAATAATC	0.0932 ± 0.028
TCATAGCA	0.108 ± 0.0018
CCTTAAGA	0.0233 ± 0.059
CCCACGCC	-0.00197 ± 0.078
ATGCCAAA	0.111 ± 0.027
AAATAATA	0.232 ± 0.013
ACACGTAC	0.137 ± 0.036
GAGTCGTA	0.0328 ± 0.034
CCACCCCA	0.261 ± 0.066
AATCACAA	0.172 ± 0.028
ACACACGG	0.00898 ± 0.047
AAAAAAAT	0.168 ± 0.066
CGTTCGAA	-0.071 ± 0.086
ATTTTGAA	0.253 ± 0.084
ATAAGAAA	0.141 ± 0.043
AATTAATT	0.213 ± 0.015
AATTATTA	0.309 ± 0.036
AGGGGTCG	-0.0534 ± 0.037
AAGGGAAG	0.201 ± 0.074
AATACATG	0.205 ± 0.015
AGACGTGA	0.104 ± 0.027
CAACTATA	0.108 ± 0.0066
GAAACACA	0.0586 ± 0.066

Sequence	PBM 8-mer E-score
CACGTGGC	0.442 ± 0.068
CTACATAC	0.178 ± 0.042
AATAAGGG	0.11 ± 0.12
TAATACTA	0.252 ± 0.0039
ATCATGTC	0.225 ± 0.024
ATCAACAG	0.116 ± 0.0076
AAACAAAT	0.284 ± 0.031
ACATGTAA	0.249 ± 0.034
ACTATGTG	0.109 ± 0.069
ATGATTAA	0.169 ± 0.049
CAGAGTTA	-0.06527 ± 0.00021
AATAAATA	0.245 ± 0.06
AAATGTGC	0.121 ± 0.067
AATTAAAG	0.108 ± 0.13
CGCAACAC	0.0683 ± 0.035
CTAGATTA	0.104 ± 0.021
CACGAATG	0.101 ± 0.063
AAAACAAC	0.00369 ± 0.069
AATTAGTC	0.0746 ± 0.11
CTTCCCTC	0.0647 ± 0.025
AATAGGGG	0.0563 ± 0.032
TACCGGAA	-0.106 ± 0.24
CCCAATTA	0.187 ± 0.097
AATGTCAT	0.0752 ± 0.093
CACACGCA	0.0877 ± 0.054

Sequence	PBM 8-mer E-score
CTTCTCAA	0.0152 ± 0.1
AATATTGC	0.138 ± 0.076
AAAGTCTG	0.032 ± 0.042
CAGGGCAC	-0.0777 ± 0.0056
TACAATAA	0.33 ± 0.008
AAGCTGAC	-0.16 ± 0.059
AATCACGT	0.385 ± 0.046
CTATGTGA	0.0996 ± 0.088
CTCAGACA	0.044 ± 0.035
CTGAGCAC	-0.0319 ± 0.049
AGCATGCA	0.284 ± 0.11
GTACTACA	0.262 ± 0.072
TAATCACA	0.264 ± 0.042
GTTAGATA	0.164 ± 0.13
AATATACT	0.215 ± 0.043
ATTATACG	0.0459 ± 0.063
ATTATGTC	0.066 ± 0.23
CTAATACA	0.248 ± 0.047
CATACTTC	0.181 ± 0.048
AAGTGTCT	0.0152 ± 0.031
CTGGACTC	-0.0856 ± 0.022
ACCGGACT	-0.151 ± 0.13
CAAAGCTC	-0.178 ± 0.079
CCTCGGTA	-0.295 ± 0.042
AACGGCCA	-0.0219 ± 0.0033
